Sampled rows, rich in hits. Any-hit rate of the full collection: about 1.5%.
PP5 primary – inhibitors of human protein phosphatase 5 (PP5); purified PP5c, OMFP substrate fluorescence; AID 1987; actives 0.18% (n = 320,000); inhibition, % at 6.7 µM; P53041;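 active = inhibition above the campaign's mean inhibition across all tested compounds plus 3 SD, cut at about 9.5% in these data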;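 note: 0% = DMSO only and 100% = 100 µM cantharidin control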
PP1 counter – blocks human PP1-alpha phosphatase, a PP5 counter-screen; P62136; AID 2235; inhibition, % at 6.7 µM; purified PP1alpha, OMFP fluorescence; actives 0.9% (n = 320,000);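 active = inhibition above the mean inhibition of all tested compounds plus 3 SD, computed separately for each screening campaign, cut at about 15% in these data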
Target sequence (P62136 whole entry, looked up): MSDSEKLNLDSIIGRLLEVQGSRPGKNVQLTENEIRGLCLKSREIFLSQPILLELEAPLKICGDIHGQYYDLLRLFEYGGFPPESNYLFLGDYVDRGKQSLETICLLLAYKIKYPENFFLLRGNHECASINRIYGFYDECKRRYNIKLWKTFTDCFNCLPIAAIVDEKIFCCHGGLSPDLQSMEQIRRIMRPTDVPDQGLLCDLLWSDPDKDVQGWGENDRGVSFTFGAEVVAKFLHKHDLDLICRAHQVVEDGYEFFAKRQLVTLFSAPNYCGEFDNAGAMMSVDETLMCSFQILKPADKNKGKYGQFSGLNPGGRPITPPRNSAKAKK
STK33 kinase inh – inhibitors of human STK33 kinase; Q9BYT3; actives 0.073% (n = 320,000); purified STK33, MBP phosphorylation, ADP-Glo luminescence; AID 2661; inhibition, % at 10 µM;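 active = inhibition at or above 25%, using the most active replicate where run in duplicate; inactive = inhibition below 25%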
HIF activator – HIF pathway transcriptional activation; U2OS HRE-luciferase reporter, luminescence; normalized: DMSO 0%, desferrioxamine 100%; activation, % at 7.5 µM (by protocol); actives 0.32% (n = 300,000);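 active = mean activation of at least 10% of the iron chelator positive control signal, with at least half of replicates also reaching 10%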
Dyrk1A ADPGlo – blocks rat Dyrk1A kinase activity; ADP-Glo luminescence, NFATc1 peptide; inhibition, % at 12.5 µM; actives 0.43% (n = 310,000); AID 504441; in the data active = inhibition above about 50%;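 note: plate controls were vehicle with enzyme for no effect and no enzyme for full effect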
PP5 inh confirm – confirmation of human PP5 phosphatase inhibitors | shares compounds with PP5 primary | AID 2331 | Purified PP5, fluorogenic phosphatase substrate, fluorescence | inhibition, % at 6.7 µM | actives 22% (n = 460); in the data active = inhibition above about 9.5%
PP1 counter 3x – counter-screen for PP5 inhibitors: human PP1 phosphatase inhibition. shares compounds with PP5 primary. PP1 enzyme, fluorescent phosphatase substrate. inhibition, % at 6.7 µM. actives 4% (n = 460). AID 2355; in the data active = inhibition above about 16%
Active calls of the source: *; nt = no result shown.

SMILES | PP5 primary | PP1 counter | STK33 kinase inh | HIF activator | Dyrk1A ADPGlo | PP5 inh confirm | PP1 counter 3x
CCCN(CC(=O)Nc1ccccc1C)C(=O)c1cccc(-n2cnnn2)c1 | -1 | 0 | -3 | 0 | -8 | nt | nt
COc1cccc(-c2cc(C(=O)Nc3cnn(Cc4ccc(F)cc4)c3)no2)c1 | 14* | -3 | 1 | -1 | 2 | 0 | -4
CCOC(=O)Cc1csc(NC(=O)c2ccc(Cl)nc2)n1 | 13* | 0 | -1 | 0 | -1 | -7 | -3
CCn1nnc(-c2ccccc2NS(=O)(=O)c2ccc(S(=O)(=O)N(C)C3CCCCC3)cc2)n1 | 12* | 1 | -2 | 0 | 0 | -3 | -1
Cc1c(NC(=S)N/N=C/c2cc([N+](=O)[O-])ccc2O)c(=O)n(-c2ccccc2)n1C | 12* | 3 | 0 | 0 | 18 | -7 | -3
Cn1c2ccccc2c(=O)n2c(=O)c3ccccc3cc12 | 11* | 0 | 2 | 0 | nt | 29* | -4
Cc1ccc(S(=O)(=O)N2CCN(C(=O)CN3CCOCC3)C2C(C)C)cc1 (stereo not drawn) | 12* | -5 | 0 | -1 | -1 | -6 | -5
C[C@H](CO)N1C[C@H](C)[C@@H](CN(C)C(=O)NC2CCCCC2)Oc2c(NS(=O)(=O)c3ccc(F)cc3)cccc2C1=O | nt | nt | 0 | nt | -2 | nt | nt
COc1cccc(CN(C)CC(=O)NCc2ccc(F)cc2)c1OC | 12* | -9 | -2 | -16 | -2 | -7 | -5
CCOc1ccc(NC(=O)CCC(=O)NNC(=O)c2cccc([N+](=O)[O-])c2)cc1 | nt | nt | -1 | nt | -2 | nt | nt
COc1ccc(/C=N/Nc2cc(N3CCCC3)nc(N3CCCC3)n2)cc1 | 16* | 6 | -1 | 0 | 15 | 34* | 18*
COc1cccc(COC(=O)C2CCN(S(=O)(=O)c3ccc(C)cc3C)CC2)c1OC | 0 | 0 | -2 | 0 | -1 | nt | nt
Cc1c(CCOC(=O)CC23CC4CC(CC(C)(C4)C2)C3)sc[n+]1CC(=O)c1ccccc1 | 3 | 13 | nt | 1 | 7 | nt | nt
COC(=O)CCC(=O)OC1(C)C(=O)C=C2C=C(C3CC3)N(CC3CC3)C=C2C1=O (stereo not drawn) | 12* | 0 | -1 | 0 | 2 | 37* | 14
Oc1cccc(/C=N/Nc2cc(N3CCCC3)nc(N3CCCC3)n2)c1 | 16* | 3 | 0 | 0 | 2 | 37* | 10
Nc1c(N(CCC2=CCCCC2)C(=O)c2ccccc2F)c(=O)[nH]c(=O)n1Cc1ccccc1 | -1 | 3 | -1 | nt | -1 | nt | nt
O=C(Nc1ccc(C(O)(C(F)(F)F)C(F)(F)F)cc1)c1ccc(Cl)c([N+](=O)[O-])c1 | 11* | 5 | -1 | 0 | 5 | 6 | 6
C=CCc1c(C)nc(SC)nc1Nc1ccc(C(=O)O)cc1 | 11* | -2 | 0 | 0 | 0 | -5 | -4
O=C1c2ccccc2C(=O)C12OC2c1ccc(Cl)cc1 (stereo not drawn) | 11* | 1 | -2 | -1 | nt | 32* | 4
Cc1nn(-c2ccccc2)c2nc(-c3cccs3)cc(C(=O)NN)c12 | 3 | 1 | -1 | -1 | -3 | nt | nt
Cc1ccc2ccc(C(Nc3ccccn3)c3ccccc3)c(O)c2n1 (stereo not drawn) | 4 | 10 | nt | 0 | 2 | nt | nt
CCC(CC)C(=O)Nc1cccc(C(=O)Nc2ccc(S(=O)(=O)Nc3ccc(C)cc3)cc2)c1 | 10* | 8 | 1 | -1 | -5 | 4 | 2
CC(=O)c1ccc(NC(=O)[C@@H]2CCCN2C2=NS(=O)(=O)c3ccccc32)cc1 | 1 | -2 | 0 | nt | nt | nt | nt
CCN(CC)C1=CC2=CC(=C(C#N)C#N)CCC2CC1 (stereo not drawn) | -61 | -47 | 0 | 0 | 19 | -142 | -48
C[C@@H](C(=O)Nc1nc(-c2ccccn2)cs1)N1C(=O)C2CCCCC2C1=O (stereo partly drawn) | 1 | 8 | 1 | 1 | nt | nt | nt
SMILES | PP5 primary | PP1 counter | STK33 kinase inh | HIF activator | Dyrk1A ADPGlo | PP5 inh confirm | PP1 counter 3x
CCCN(CCC)C(=O)CC(c1ccccc1)c1cc(Br)ccc1O (stereo not drawn) | 12* | 6 | -1 | 0 | 27 | 3 | 4
CC(=O)c1c(C)nn(CC(O)COc2ccc3ccccc3c2)c1C (stereo not drawn) | 1 | 8 | nt | -1 | nt | nt | nt
Cc1cc(C)cc(NC(=O)/C(C#N)=C/c2cn(CC(=O)NCc3ccco3)c3ccccc23)c1 | 0 | 4 | -1 | -3 | -1 | nt | nt
Oc1c(CN2CCCCC2)cc(Br)c2cccnc12 | 4 | 9 | -2 | nt | nt | nt | nt
Cc1ccccc1C(=O)NC1CCN(C(=O)Nc2ccc(F)cc2)CC1 | -2 | -4 | -1 | 0 | -5 | nt | nt
COc1ccc(C2=NCN(c3ccc(C)cc3)C(=S)N2)cc1 | 11* | -2 | 0 | 3 | -9 | -2 | -2
Nc1c(Cl)cc(-c2csc(N3CCCC3c3nc4cc(Cl)c(Cl)cc4n3CCCO)n2)cc1Cl (stereo not drawn) | 2 | 4 | -1 | 0 | -3 | nt | nt
Cc1cccc(OCC(=O)N/N=C/c2sc(=O)n(Cc3cccc(C(=O)O)c3)c2Cl)c1 | 13* | 3 | -1 | 0 | 2 | -3 | -1
Cc1ccc(Sc2ccc(N)cn2)cc1 | 14* | 2 | -1 | nt | 4 | -4 | -3
NC1=NC(c2cccc(Cl)c2)N(CCc2ccc(F)cc2)C(N)=N1 (stereo not drawn) | 1 | -1 | 0 | -1 | -3 | nt | nt
CC(=O)C(C(C)=O)C1(O)C(=O)c2ccccc2C1=O | 14* | 3 | -2 | 1 | -3 | 38* | 3
O=C(O)c1ccccc1-c1ccccc1C(=O)Nc1ccc(OC(F)(F)F)cc1 | nt | nt | 2 | 0 | 4 | nt | nt
Cn1c(Cn2c(=O)sc3ccccc32)nnc1SCC(=O)N1CCOCC1 | 1 | -6 | 0 | 0 | -3 | nt | nt
O=C(NCc1ccncc1)c1ccc(NS(=O)(=O)c2ccc(F)cc2)cc1 | 2 | -5 | -1 | nt | 0 | nt | nt
COc1ccc2c(c1)CCC/C2=N\NC(=O)c1ccoc1C | 3 | 8 | -2 | 2 | -12 | nt | nt
COc1cc2c(cc1OC)C(c1cccs1)N(C(=O)C(C)C)CC2 (stereo not drawn) | 9.9* | 0 | -1 | 0 | 2 | -5 | -5
CC(=O)Nc1ccc(S(=O)(=O)N2CCN(c3nc(NC4CCCC4)c4ccccc4n3)CC2)cc1 | 12* | 11 | 0 | 0 | -1 | 2 | 0
CCC(CC)C(=O)Nc1cccc(C(=O)Nc2ccc(OC)cc2[N+](=O)[O-])c1 | 10* | -4 | -1 | -1 | 2 | -4 | -4
Cc1ccsc1C(=O)NCCc1nnc2ccccn12 | 1 | -4 | -1 | 2 | -3 | nt | nt
CCn1cnc2cc(NCc3ccc(OC)cc3)ccc21 | 2 | -7 | 1 | 2 | 2 | nt | nt
O=C(NC1CCCCCC1)C1c2ccccc2C(=O)N1Cc1ccco1 (stereo not drawn) | 11* | -1 | -1 | 0 | 1 | -5 | -4
CC1=C(C(=O)OC(C)C)C2(O)C(=O)c3ccccc3C2(O)N1 (stereo not drawn) | 12* | 0 | -2 | -1 | -4 | 16* | 0
O=C(NC1CC2CCCC(C1)N2C(=S)Nc1ccccc1)C1CC1 (stereo not drawn) | 3 | -1 | -3 | 0 | -4 | nt | nt
O=c1oc(-c2ccc(O)c(O)c2)cc2cccc(O)c12 | nt | nt | nt | nt | 44 | nt | nt

Screening data (PubChem)
